# Results as given in PubChem BioAssay.
# Where “and” joins values, the source holds several entries; their conditions need not be identical. Identical values can stand only once. Records with an inconclusive call do not appear. Calls of active or inactive are those of the source.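 Rule for the calls, unless noted: active = normalized viability below 100% at a tested concentration; inactive = the rest.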
# Assays:
# [1] = JHH-DIPG-1 glioma cell viability, MIPE5.0 library, CellTiter-Glo luminescence, qHTS (AID 1347067; cut-off not given, nearly all actives have AC50 up to about 26 µM;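 note: cells exposed to compound for 48 hours before readout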); conditions: JHH-DIPG-1 glioma viability, CellTiter-Glo ATP luminescence
# [2] = SU-DIPG-VI glioma cell viability, MIPE4.0 library, CellTiter-Glo luminescence, qHTS (AID 1347066; cut-off not given, nearly all actives have AC50 up to about 30 µM;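 note: cells exposed to compound for 48 hours before readout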); conditions: CellTiter-Glo ATP luminescence
# [3] = SU-DIPG-XXV glioma cell viability, MIPE5.0 library, qHTS (AID 1347068; cut-off not given, nearly all actives have IC50 up to about 30 µM)
# [4] = liver-stage malaria parasite growth inhibition, primary screen, cell-based, HepG2, luciferase luminescence, HepG2 viability (AID 624349; in the data active = parasite load remaining mostly below about 12%, no sharp cut-off; inactive = mostly above about 10%;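 note: 100% = mean of DMSO negative control wells on the same plate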); conditions: P. berghei liver stage in HepG2, luciferase luminescence, concentration not given here; parasite load remaining: stronger effect = lower value; viability: measured here: HepG2 viability without parasites
# [5] = system: Hepatitis C virus NS3 helicase; assay: HCV NS3 helicase inhibitors, primary screen, biochemical, fluorescence polarization, LOPAC1280 library (AID 687035; in the data active = inhibition above about 37%); conditions: Purified HCV NS3 helicase, Cy5-dT15 ssDNA binding fluorescence polarization; stronger effect = higher value; concentration not given here
# [6] = Cy5 fluorescence quenching or enhancement artefacts, artefact control for HCV NS3 helicase inhibitor project, biochemical, LOPAC1280 (AID 687037; call rule not given here); conditions: Cy5-DNA-NS3h complex fluorescence interference counterscreen
# [7] = sensitizers of A549 cells to miR-34 induction, primary screen, imaging, A549 dox-inducible miR-34, nuclei and caspase counts (AID 1347080;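 active = compounds whose cell count with miR-34 switched on is under 0.7 times the count with it off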); conditions: A549 miR-34 inducible, Hoechst nuclei count, 48 h
# [8] = phospholipid biosynthesis inhibitors in animal cells, primary screen, cell-based, LOPAC library, screen 4 (AID 1347384; call rule not given here); conditions: phospholipid biosynthesis inhibition screen, at 10 µM
# [9] = viability rescue of complex I mutant cybrids, primary screen, cell-based, galactose medium, ATP luminescence (AID 1645843;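 active = z-score of at least 1.8 in each of two replicates, scored against plate mean and spread of sample wells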;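 note: positive z means more ATP and so rescue of galactose-driven cybrid death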); conditions: complex I mutant cybrid cells, 72 h, stronger effect = higher value
# [10] = kinase inhibitors against Plasmodium liver-stage infection, cell-based, known kinase inhibitor set, luminescence, hepatoma host viability (AID 624392; call rule not given here;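 note: infected cells incubated roughly two days before readout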); conditions: Plasmodium liver stage in hepatoma cells, luciferase luminescence, concentration not given here; liver cell % of control: measured here: host liver cell viability; parasite % of control: stronger effect = lower value
# [11] = viability loss in pontine glioma line – cell-based, SU-DIPG-XXV, MIPE5.0, CellTiter-Glo, qHTS, dose response (AID 1347065; cut-off not given, nearly all actives have AC50 up to about 26 µM;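 note: cells exposed to compound for 48 hours before ATP readout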); conditions: CellTiter-Glo ATP luminescence
# [12] = survival rescue of mitochondrial mutant cells in low glucose, primary screen, MELAS cybrids, Rieske KO mouse fibroblasts, CellTiter-Glo (AID 1508586;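 active = mean z-score across replicates of 1.96 or higher in either the MELAS or the Rieske mutant cell line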;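 note: z relative to plate mean and SD of compound and empty wells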)
# [13] = ovarian cancer cell viability with rucaparib, profiling panel, oncology-focused library, rucaparib conditional (AID 1508598); conditions: patient-derived ovarian cancer cells, CellTiter-Glo viability, 144 h, stronger effect = lower value
# [14] = stronger effect = lower value, cell number ratio, induced over uninduced
# [15] = measured here: relative caspase fold change +Dox/-Dox
# [16] = measured here: total cells with miR-34 induction, stronger effect = lower value
# [17] = measured here: total cells without miR-34 induction
smiles,measurement,setting,value
CC1Cc2ccccc2N1C(=O)Cc1nc(N2CCOCC2)cc(=O)[nH]1 (stereo not drawn),outcome,[1],inactive
COCC(=O)NC/C=C/c1ccc2ncnc(Nc3ccc(Oc4ccc(C)nc4)c(C)c3)c2c1,outcome,[1],inactive
FC(F)(F)c1ccc(Nc2nc3ccc(Oc4ccnc(-c5ncc(C(F)(F)F)[nH]5)c4)cc3[nH]2)cc1,AC50,[2],20.9 µM (active)
NC(=O)c1nnn(Cc2cc(Cl)c(C(=O)c3ccc(Cl)cc3)c(Cl)c2)c1N,AC50,[2],18.7 µM (active)
CC(C)C[C@H](NC(=O)[C@H](Cc1ccccc1)NC(=O)OCc1ccccc1)C(=O)C=O,outcome,[1],inactive
CCNC(=O)Nc1ncc(-c2cc(-c3c(C)cc(OC)cc3C)nc(-c3cnccn3)n2)s1,outcome,[1],inactive
same,outcome,[3],inactive
Cc1cccc(/C=N/Nc2cc(N3CCOCC3)nc(OCCc3ccccn3)n2)c1,outcome,[1],inactive
C#CCC(Cc1cnc2nc(N)nc(N)c2n1)c1ccc(C(=O)N[C@@H](CCC(=O)O)C(=O)O)cc1 (stereo partly drawn),outcome,[1],inactive
N#CN1CCC[C@@H](n2nc(-c3ccc(Oc4ccc(F)cc4F)cc3)c(C(N)=O)c2N)C1,outcome,[1],inactive
same,outcome,[3],inactive
Cn1c(NC[C@@H](N)Cc2ccccc2)nc(-c2ccncc2)c(-c2ccc3ccccc3c2)c1=O,outcome,[3],inactive
COC1CC(C(=O)c2ccc3c(N)ncc(-c4ccc(-c5cnn(C)c5)cc4)c3n2)C1 (stereo not drawn),outcome,[1],inactive
same,outcome,[3],inactive
CCC(=O)N[C@H]1CC[C@H](C(=O)N(C)c2ccc(-c3nc4ccccc4o3)cc2)C1,outcome,[2],inactive
same,outcome,[1],inactive
C[C@H]1CC2[C@@H]3CCC4=CC(=O)C=C[C@]4(C)[C@@]3(F)[C@@H](O)C[C@]2(C)[C@@]1(O)C(=O)CO (stereo partly drawn),outcome,[1],inactive
same,outcome,[3],inactive
CS(=O)(=O)c1ccc(-c2cnc(NCc3ccco3)n3cnnc23)cc1,AC50,[1],20.9 µM (active)
COc1ccc(-c2c(C)nn3c(NCCN4CCOCC4)cc(C)nc23)cc1OC,outcome,[3],inactive
CCN1/C(=C/C(C)=O)Sc2ccc(OC)cc21,parasite load remaining,[4],36.4% (inactive)
same,viability,[4],92.3%
same,inhibition,[5],-4% (inactive)
same,fluorescence ratio (interference),[6],0.9 (inactive)
same,outcome,[1],inactive
same,outcome,[3],inactive
same,fold change,[7]; [14],1.04 (inactive)
same,fold change,[7]; [15],1.19
same,cell count,[7]; [16],7360
same,cell count,[7]; [17],7040
same,outcome,[8],inactive
same,z-score,[9],0.785 (inactive)
CC/C(=C(/c1ccc(/C=C/C(=O)O)cc1)c1ccc2[nH]ncc2c1)c1ccc(F)cc1Cl,AC50,[1],26.3 µM (active)
CC1CCN(c2cc(N3CCN(C)CC3)ccc2NC(=O)c2cc(C#N)c[nH]2)CC1,outcome,[2],inactive
same,outcome,[3],inactive
OCCC#Cc1nc(-c2ccc(F)cc2)c(-c2ccncc2)n1CCCc1ccccc1,liver cell % of control,[10],306% and 93.3% and 95.7%
same,parasite % of control,[10],3.85% (inactive) and 44.3% (inactive) and 36.9% (inactive)
same,AC50,[1],26.3 µM (active)
same,outcome,[3],inactive
CN1CCN(c2ccc(OC(F)(F)F)c(Nc3ncc4c(n3)-c3c(c(C(N)=O)nn3CCO)CC4)c2)CC1,AC50,[11],0.118 µM (active)
same,fold change,[7]; [14],0.983 (inactive)
same,fold change,[7]; [15],0.326
same,cell count,[7]; [16],1120
same,cell count,[7]; [17],1140
same,z-score,"[12]; MELAS cybrid survival, CellTiter-Glo 48 h, stronger effect = higher value",1.84 (inactive)
same,z-score,"[12]; Rieske KO mouse fibroblast survival, CellTiter-Glo 72 h",-0.694
same,viability,"[13]; at 0.000305 µM, OCI-C5x cells, with rucaparib 10 µM, 100% = cells with rucaparib alone",119% (inactive)
same,viability,"[13]; at 0.000305 µM, OCI-C5x cells, without rucaparib",114% (inactive)
same,viability,"[13]; at 0.000305 µM, OCI-P5x cells, with rucaparib 20 µM, 100% = cells with rucaparib alone",90% (active)
same,viability,"[13]; at 0.000305 µM, OCI-P5x cells, without rucaparib",84.5% (active)
same,viability,"[13]; at 0.00122 µM, OCI-C5x cells, with rucaparib 10 µM, 100% = cells with rucaparib alone",125% (inactive)
same,viability,"[13]; at 0.00122 µM, OCI-C5x cells, without rucaparib",112% (inactive)
same,viability,"[13]; at 0.00122 µM, OCI-P5x cells, with rucaparib 20 µM, 100% = cells with rucaparib alone",94.4% (active)
same,viability,"[13]; at 0.00122 µM, OCI-P5x cells, without rucaparib",86.5% (active)
same,viability,"[13]; at 0.00488 µM, OCI-C5x cells, with rucaparib 10 µM, 100% = cells with rucaparib alone",123% (inactive)
same,viability,"[13]; at 0.00488 µM, OCI-C5x cells, without rucaparib",105% (inactive)
same,viability,"[13]; at 0.00488 µM, OCI-P5x cells, with rucaparib 20 µM, 100% = cells with rucaparib alone",88.1% (active)
same,viability,"[13]; at 0.00488 µM, OCI-P5x cells, without rucaparib",58.9% (active)
same,viability,"[13]; at 0.0195 µM, OCI-C5x cells, with rucaparib 10 µM, 100% = cells with rucaparib alone",125% (inactive)
same,viability,"[13]; at 0.0195 µM, OCI-C5x cells, without rucaparib",60% (active)
same,viability,"[13]; at 0.0195 µM, OCI-P5x cells, with rucaparib 20 µM, 100% = cells with rucaparib alone",78.1% (active)
same,viability,"[13]; at 0.0195 µM, OCI-P5x cells, without rucaparib",20.2% (active)
same,viability,"[13]; at 0.0781 µM, OCI-C5x cells, with rucaparib 10 µM, 100% = cells with rucaparib alone",67.6% (active)
same,viability,"[13]; at 0.0781 µM, OCI-C5x cells, without rucaparib",40.8% (active)
same,viability,"[13]; at 0.0781 µM, OCI-P5x cells, with rucaparib 20 µM, 100% = cells with rucaparib alone",64.7% (active)
same,viability,"[13]; at 0.0781 µM, OCI-P5x cells, without rucaparib",14.3% (active)
same,viability,"[13]; at 0.313 µM, OCI-C5x cells, with rucaparib 10 µM, 100% = cells with rucaparib alone",49.1% (active)
same,viability,"[13]; at 0.313 µM, OCI-C5x cells, without rucaparib",27.6% (active)
same,viability,"[13]; at 0.313 µM, OCI-P5x cells, with rucaparib 20 µM, 100% = cells with rucaparib alone",70% (active)
same,viability,"[13]; at 0.313 µM, OCI-P5x cells, without rucaparib",13.1% (active)
same,viability,"[13]; at 1.25 µM, OCI-C5x cells, with rucaparib 10 µM, 100% = cells with rucaparib alone",37.5% (active)
same,viability,"[13]; at 1.25 µM, OCI-C5x cells, without rucaparib",28.9% (active)
same,viability,"[13]; at 1.25 µM, OCI-P5x cells, with rucaparib 20 µM, 100% = cells with rucaparib alone",73.8% (active)
same,viability,"[13]; at 1.25 µM, OCI-P5x cells, without rucaparib",13.7% (active)
same,viability,"[13]; at 5 µM, OCI-C5x cells, with rucaparib 10 µM, 100% = cells with rucaparib alone",40.7% (active)
same,viability,"[13]; at 5 µM, OCI-C5x cells, without rucaparib",26.6% (active)
same,viability,"[13]; at 5 µM, OCI-P5x cells, with rucaparib 20 µM, 100% = cells with rucaparib alone",74.1% (active)
same,viability,"[13]; at 5 µM, OCI-P5x cells, without rucaparib",14.5% (active)
